Data on 24 compounds can be found in PubChem BioAssay (EPA / NIEHS).

Results filed as inconclusive are left out. The source made the active and inactive calls. Rule for the calls, unless noted: active = hit-call score of the fitted dose curve at least 0.9, where 1 is the maximum; inactive = score below 0.9.

The nature of assay [1]: ACEA_ER_80hr: ACEA Biosciences xCELLigence Real-Time Cell Analysis on Estrogen Receptor Agonism for Proliferation (AID 2282667; active = hit-call score of the fitted dose curve at least 0.9, where 1 is the maximum). Conditions: T47D proliferation, impedance (xCELLigence), 80 h. The procedure, abridged:
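Real-time electrical impedance tracked growth of the human breast line T47D, with the 80 h post-dosing value used. Dosing spanned eight 1:4 steps down from a 100 uM final top concentration, run in duplicate.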

Assay [2] can be described thus: APR_HepG2_NuclearSize_1hr: Apredica 1-hour HepG2 Assay for Nuclear Size (AID 2282670). Conditions: high-content imaging, actives raise or lower the signal. The procedure, abridged:
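Nuclear size measured by high-content imaging of Hoechst 33342 nuclear stain after formaldehyde fixation; human HepG2 line exposed 1 hr to compounds at 0.39–200 uM in 0.5% DMSO, with bidirectional curve fitting relative to DMSO.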

Assay [3] is described as follows: APR_HepG2_P-H2AX_1hr: Apredica 1-hour HepG2 Assay for H2AX Phosphorylation (AID 2282673). Conditions: high-content imaging, actives raise or lower the signal. The procedure, abridged:
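Phospho-H2A.x immunofluorescence (1:200, FITC secondary) plus Hoechst nuclear stain, quantified by high-content imaging in HepG2 after 1 hr compound exposure. Ten concentrations, 0.39 to 200 uM, in duplicate with 0.5% DMSO; fit both directions against DMSO.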

A short description of assay [4]: APR_HepG2_MitoMass_1hr: Apredica 1-hour HepG2 Assay for Mitochondrial Mass (AID 2282674). Conditions: high-content imaging, actives raise or lower the signal. The method in brief: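 Mitochondrial mass is taken from MitoTracker Red CMXRos (250 nM, 30 min, pre-fixation) fluorescence imaged at 20x in HepG2 cells. Exposure lasted 1 hr across ten concentrations, 0.39 to 200 uM, 0.5% DMSO; DMSO baseline, bidirectional fitting.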

Assay [5] in a line: APR_HepG2_CellCycleArrest_1hr: Apredica 1-hour HepG2 Assay for Cell Cycle Arrest (AID 2282666). Conditions: high-content imaging, actives raise or lower the signal. The method in brief:
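Cell cycle arrest scored from nuclear DNA content (Hoechst 33342) using high-content imaging of fixed HepG2 cells after 1 h treatment across 0.39–200 uM, in duplicate. Gain or loss fitted relative to 0.5% DMSO.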

Assay [6] in a line: APR_HepG2_CellLoss_1hr: Apredica 1-hour HepG2 Assay for Cell Loss (AID 2282668).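 Note: curves fitted both ways against DMSO so gain or loss of cells counts.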 Conditions: high-content imaging. The method in brief: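 Cell number comes from high-content imaging of Hoechst-labelled nuclei in fixed HepG2 cells. Cells were exposed for 1 h to ten concentrations from 0.39 to 200 uM in 0.5% DMSO. Gain or loss was fitted against DMSO controls.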
Assay [7] is described as follows: APR_HepG2_MitoticArrest_1hr: Apredica 1-hour HepG2 Assay for Mitotic Arrest (AID 2282672). Conditions: high-content imaging, actives raise or lower the signal. The procedure, abridged: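 Ten-point concentration series (0.39 to 200 uM, duplicates, 0.5% v/v DMSO) applied to human HepG2 liver cells for 1 hr. High-content imaging of phospho-histone H3 and Hoechst-stained nuclei after fixation and permeabilization; DMSO-normalised bidirectional fit.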

The nature of assay [8]: APR_HepG2_MicrotubuleCSK_1hr: Apredica 1-hour HepG2 Assay for Microtubule CSK Stabilty (AID 2282669). Conditions: HepG2 microtubule cytoskeleton imaging, actives raise or lower the signal. The procedure, abridged: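 Alpha-tubulin immunofluorescence, imaged by automated high-content microscopy with Hoechst nuclear segmentation, measured cytoskeletal change after 1 h dosing of HepG2 at 0.39–200 uM in 0.5% DMSO. Activity fitted in both directions relative to DMSO.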

The nature of assay [9]: APR_HepG2_MitoMembPot_1hr: Apredica 1-hour HepG2 Assay for Mitochondrial Membrane Potential (AID 2282675). Conditions: imaging, actives raise or lower the signal. The method in brief: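 Mitochondrial membrane potential read as MitoTracker Red CMXRos intensity by automated imaging of fixed HepG2 cells. Dye at 250 nM for 30 min pre-fixation; compounds 0.39 to 200 uM for 1 hour, duplicate wells, 0.5% DMSO.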

Regarding `CCCN(CCC)c1c([N+](=O)[O-])cc(C(F)(F)F)cc1[N+](=O)[O-]`, the compound was called inactive in assay [1], in [2], in assay [3] and in assay [4].

For the compound `CCCN(CCOc1c(Cl)cc(Cl)cc1Cl)C(=O)n1ccnc1`, the compound was classed as inactive in assay [5], in assay [6], in [2], in assay [7], in [3] and in [4].

Consider `CCc1ccc(C(=O)NN(C(=O)c2cc(C)cc(C)c2)C(C)(C)C)cc1`, for which the outcome in [5], in assay [2], in assay [3] and in [4] was inactive.

Take `COC(=O)c1ccccc1S(=O)(=O)NC(=O)N(C)c1nc(C)nc(OC)n1`: the outcome in assay [5], in [2], in assay [3] and in assay [4] was inactive.

Regarding `CC(C)(C)C(O)/C(=C\c1ccc(Cl)cc1Cl)n1cncn1` (stereo not given), the result in [5], in [2], in assay [3] and in assay [4] was inactive.

As for `CNC(=O)/C=C(\C)OP(=O)(OC)OC`, the compound was classed as inactive in assay [1], in assay [6], in assay [8], in [2], in assay [7] and in assay [3]. The compound was classed as inactive in assay [4].

On to `O=C(O)C(F)(F)C(F)(F)C(F)(F)C(F)(F)C(F)(F)C(F)(F)C(F)(F)F`, for which the outcome in assay [5], in assay [6], in assay [8], in assay [2], in assay [3] and in assay [4] was inactive. In addition, the result in assay [9] was inactive.

On to `Clc1ccccc1-c1nnc(-c2ccccc2Cl)nn1`, for which the result in assay [1], in assay [2], in assay [3] and in assay [4] was inactive.

Take `Oc1cc(Cl)ccc1Oc1ccc(Cl)cc1Cl`: the AC50 is 118 µM (active) in assay [5], 158 µM (active) in [2], 99.8 µM (active) in assay [3] and 170 µM (active) in assay [4].

Regarding `O=S1OCC2C(CO1)C1(Cl)C(Cl)=C(Cl)C2(Cl)C1(Cl)Cl` (stereo not given), the result in [6], in [8], in [2], in assay [3] and in assay [4] was inactive.

As for `CC(C)OC(=O)Nc1cccc(Cl)c1`, the compound was classed as inactive in [5], in [8], in assay [2], in assay [3] and in assay [4].

In the case of `COC(=O)c1ccccc1CS(=O)(=O)NC(=O)Nc1nc(OC)cc(OC)n1`, the call in [5], in assay [2], in assay [7], in [3] and in assay [4] was inactive.

Turning to `CCOc1nc(NC)nc(NC(=O)NS(=O)(=O)c2ccccc2C(=O)OC)n1`, the compound was classed as inactive in assay [5], in assay [8], in [2], in assay [3] and in [4].

`CCC(C)Nc1c([N+](=O)[O-])cc(C(C)(C)C)cc1[N+](=O)[O-]` (stereo not given): the result in assay [1], in assay [2], in [3], in assay [4] and in assay [9] was inactive.

On to `Oc1ccc(Cl)cc1Cc1ccccc1`, for which the AC50 is 114 µM (active) in assay [5], 112 µM (active) in assay [2] and 110 µM (active) in assay [3]. Besides, the result in assay [4] was inactive.

With `C#CCN1C(=O)COc2cc(F)c(N3C(=O)C4=C(CCCC4)C3=O)cc21`, the compound was called inactive in assay [1], in assay [6], in assay [8], in [2], in assay [3] and in assay [4].

Turning to `CNC(=O)CSP(=S)(OC)OC`, the outcome in [1], in assay [2], in assay [3], in assay [4] and in [9] was inactive.

For the compound `N#Cc1c(Cl)c(Cl)c(Cl)c(C#N)c1Cl`, the outcome in [5] and in [2] was inactive. Also, the AC50 was 8.28 µM (active) in [7], 3.46 µM (active) in [3] and 5.34 µM (active) in assay [4].

As for `COP(=O)(OC)OC=C(Cl)Cl`, the call in [1], in assay [2], in [3], in assay [4] and in [9] was inactive.

Consider `Cc1[nH]c(=O)n(C(C)(C)C)c(=O)c1Cl`, for which the outcome in assay [5], in [1], in [6], in assay [2], in assay [7] and in [3] was inactive. Further, the compound was called inactive in assay [4].

With `O=[N+]([O-])/N=C1\NCCN1Cc1ccc(Cl)nc1`, the call in assay [1], in assay [2], in [3] and in assay [4] was inactive.

On to `COc1nn(CSP(=S)(OC)OC)c(=O)s1`, for which the outcome in [5], in [2], in assay [3] and in assay [4] was inactive.

For the compound `O=[N+]([O-])c1c(Cl)c(Cl)c(Cl)c(Cl)c1Cl`, the compound was classed as inactive in [6], in [8], in assay [2], in [3] and in assay [4].

Turning to `N#CN`, the result in assay [1], in [2], in assay [7], in assay [3], in [4] and in assay [9] was inactive.

Usually AC50 stands for the concentration at which the activity in the assay is half-maximal.
